Experimental data taken from PubChem BioAssay.

Each molecule was assayed against Focal adhesion kinase 1 (Homo sapiens) (UniProt Q05397) (assay: small-molecule microarray binders of FAK, primary screen, biochemical, 635/667 nm fluorescence, BSA, DTT (AID 1130;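 note: composite of spot emission at 667 nm and signal to noise over triplicate slides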)). Conditions: PTK2 binding, 635 nm fluorescence, higher = more signal.
Chain of Focal adhesion kinase 1 (Homo sapiens) (Q05397 whole entry, looked up): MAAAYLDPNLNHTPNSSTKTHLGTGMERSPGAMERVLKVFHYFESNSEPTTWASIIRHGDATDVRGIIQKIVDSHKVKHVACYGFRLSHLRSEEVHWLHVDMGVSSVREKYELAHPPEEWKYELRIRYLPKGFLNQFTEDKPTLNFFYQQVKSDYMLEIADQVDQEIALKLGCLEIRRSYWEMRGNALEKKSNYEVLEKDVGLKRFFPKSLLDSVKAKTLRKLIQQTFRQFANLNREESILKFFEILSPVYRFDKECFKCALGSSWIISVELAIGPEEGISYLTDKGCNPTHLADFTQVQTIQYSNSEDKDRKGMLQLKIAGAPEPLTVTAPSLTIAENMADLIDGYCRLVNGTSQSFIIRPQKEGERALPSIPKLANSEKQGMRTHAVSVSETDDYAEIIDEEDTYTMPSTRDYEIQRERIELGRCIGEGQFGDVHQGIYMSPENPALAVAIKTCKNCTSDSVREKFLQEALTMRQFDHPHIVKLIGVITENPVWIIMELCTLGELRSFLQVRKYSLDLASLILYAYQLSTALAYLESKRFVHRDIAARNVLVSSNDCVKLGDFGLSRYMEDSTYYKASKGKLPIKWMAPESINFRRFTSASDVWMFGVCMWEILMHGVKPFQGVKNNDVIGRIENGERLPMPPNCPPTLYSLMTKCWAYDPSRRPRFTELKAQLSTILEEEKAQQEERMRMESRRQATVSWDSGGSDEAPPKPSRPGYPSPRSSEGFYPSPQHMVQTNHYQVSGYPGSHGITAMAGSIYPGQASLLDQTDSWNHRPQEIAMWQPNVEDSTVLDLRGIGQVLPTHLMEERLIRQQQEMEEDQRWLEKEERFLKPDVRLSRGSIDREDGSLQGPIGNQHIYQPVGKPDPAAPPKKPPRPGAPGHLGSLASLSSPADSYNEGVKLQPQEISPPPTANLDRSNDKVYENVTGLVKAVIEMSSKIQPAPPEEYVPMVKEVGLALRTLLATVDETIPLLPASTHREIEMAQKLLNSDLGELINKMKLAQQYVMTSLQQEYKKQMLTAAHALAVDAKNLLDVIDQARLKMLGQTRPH

SMILES | composite z-score
COc1ccc(CCN2C(=O)[C@@]3(c4ccc([N+](=O)[O-])cc4)CC(=O)N(CC45CC6CC(CC(C6)C4)C5)[C@@H]3c3ccc(CO)cc32)cc1 | 0.38
C=CCN1C(=O)[C@@]2(Cc3ccccc3)N=C(c3ccc(OCCCO)cc3)O[C@H]2c2ccccc21 | 0.665
CN1CCC(CCCO)=CC1C1CC1 (stereo unspecified) | -0.233
CC(C)N1CC=CC23O[C@@H]4/C=C\CCCOC(=O)C4[C@H]2C(=O)N(CCCCCO)[C@@H]3C1=O (stereo partly specified) | -0.925
COCCOC(=O)N1C(=O)[C@@]2(c3cc(C#CCC(C(=O)OC)C(=O)OC)ccc31)[C@H](C(=O)N1CCN(c3ncccn3)CC1)[C@H]1C(=O)O[C@H](c3ccccc3)[C@H](c3ccccc3)N1[C@@H]2c1ccc(O)cc1 | 0.89
CCC(=O)[C@]12O[C@@]3([C@@H]4C(=O)OCC[C@@H]41)N(Cc1ccccc1)C(C)=C(C(=O)OC)[C@@H](c1ccccc1)N3C2=O | 0.0625
COC(=O)[C@@]1(Cc2ccc(OC)cc2)[C@H]2c3cc(C(=O)N(C)C)n(Cc4ccc(C)c(F)c4F)c3C[C@H]2CN1C(=O)c1ccccc1 | 0.0211
COc1cc(CO)cc(I)c1O[C@H]1C=C(C(=O)NCCO)C[C@@H](NCCc2c[nH]c3ccccc23)[C@@H]1O | -0.0981
Cc1ccc(N2C(=O)c3ccccc3[C@](C)(C(=O)O)[C@@H]2c2ccc(CO)cc2)nc1 | -0.594
COC(=O)[C@@]1(Cc2ccccc2)[C@H]2c3cc(C(=O)N4CCCC4)n(CCN4CNCC4=O)c3C[C@H]2CN1C(=O)c1ccccc1 | 1.72
CO[C@@H]1COC(=O)[C@H](C)NC(=O)CC=C[C@@H](C)[C@H](OC)COC(=O)[C@H](C)NC(=O)CC=C[C@H]1C | 0.0533
C=C(COC)/C(=C/C[C@@H](OC(C)=O)c1cccc(OCCO)c1)c1cc(C(=O)OC)ccc1OC | -0.453
CCOC(=O)C[C@H]1[C@H](OC(=O)c2ccccc2-c2ccccc2)[C@@H](NC(=O)c2ccc(-c3ccccc3)cc2)c2cc(OCCCO)ccc2N1C(=O)Cc1ccc(OC)cc1 | 0.371
[N-]=[N+]=NCc1ccccc1C[C@]1(C(=O)N2CCCCC2)N=C(c2ccc(OCCCO)cc2)O[C@H]1c1ccccc1CN=[N+]=[N-] | 0.652
CO[C@H]1COC(=O)[C@@H](OCc2ccccc2)C=C[C@H](C)[C@@H](OC)COC(=O)[C@H](OCc2ccccc2)C=C[C@@H]1C | 0.104
COCCOC(=O)N1C(=O)[C@@]2(c3cc(C#CCNC(N)=O)ccc31)[C@H](c1ccc(OCCO)cc1)N1[C@H](c3ccccc3)[C@H](c3ccccc3)OC(=O)[C@H]1[C@@H]2C(=O)Nc1nc2ccccc2s1 | 0.0616
CCOC(=O)C1=CC[C@@H](c2ccc(-c3ccc(OCc4ccccc4)cc3)c(OC)c2)N(S(=O)(=O)c2ccc(C)cc2)[C@H]1c1ccccc1 | -0.0822
Cc1ccc(S[C@]2(C(=O)O)CC(=O)N(Cc3ccccc3)[C@@H]2c2ccc(CO)cc2)cc1 | -0.412

SMILES | composite z-score
Cc1ccc(S[C@]2(C(=O)NC(C)C)CC(=O)N(Cc3cc(C(F)(F)F)cc(C(F)(F)F)c3)[C@@H]2c2ccc(CO)cc2I)cc1 | 0.481
CO[C@@H]1COC(=O)[C@H](COCc2ccccc2)NC(=O)CC=C[C@@H](C)[C@H](OC)COC(=O)[C@H](COCc2ccccc2)NC(=O)CC=C[C@H]1C | -0.0624
CCC1=C2CN(Cc3ccccc3Br)[C@@H]([C@@H](O)Cc3ccccc3)C2C=CCC1 (stereo partly specified) | 0.172
COCCOC(=O)N1C(=O)[C@@]2(c3cc(C#CCC(C(=O)OC)C(=O)OC)ccc31)[C@H](c1ccccc1OCCO)N1[C@H](c3ccccc3)[C@H](c3ccccc3)OC(=O)[C@H]1[C@@H]2C(=O)N1CCCCCCC1 | 0.384
CO[C@@H]1COC(=O)[C@@H]2CCCN2C(=O)CC=C[C@@H](C)[C@H](OC)COC(=O)[C@@H]2CCCN2C(=O)CC=C[C@H]1C | -0.191
C=C(COC)/C(=C/C[C@H](OC(C)=O)c1ccc(OCCO)cc1)c1cnc2ccccc2c1 | 0.771
CC(=O)Nc1ccc([C@H]2[C@H](C)CC[C@H]3C(=O)N4[C@@H](CC[C@@H](C)[C@@H]4c4ccc(NC(C)=O)cc4)C(=O)N32)cc1 | 0.558
CN(C)CCCC[C@@H]1NC(=O)[C@@H]2C[C@H](C(=O)O)[C@H](c3ccc(O)cc3)N2C1=O | 0.324
C[C@@H]1CC[C@H]2C(=O)N3[C@@H](CC[C@@H](C)[C@@H]3c3cccc(N4CCOCC4)c3)C(=O)N2[C@H]1c1cccc(Br)c1 | -0.0269
CCCN1C(=O)[C@@]2(CCS(=O)(=O)c3ccccc3)N=C(c3ccc(OCCCO)cc3)O[C@H]2c2ccccc21 | 0.494
O=C(O)[C@@H]1Cc2c([nH]c3ccccc23)[C@@H](c2ccccc2)N1 | 0.948
C[C@@H]1CC[C@H]2C(=O)N3CCC[C@H]3C(=O)N2[C@H]1c1ccc(Br)cc1 | 0.335
CCC#CCN(Cc1ccccc1Br)[C@H](/C=C/c1ccccc1)[C@@H](O)Cc1ccccc1 | -0.0168
[N-]=[N+]=NCc1ccccc1C[C@]1(C(N)=O)N=C(c2ccc(OCCCO)cc2)O[C@H]1c1ccccc1CN=[N+]=[N-] | 1.21
C=CCC(OC(C)=O)[C@@H]1[C@@H](N(Cc2ccc(-c3ccccc3)cc2)C(=O)c2ccc(-c3ccccc3)cc2)c2cc(OCCCO)ccc2N1C(=O)Cc1ccc(OC)cc1 (stereo partly specified) | 0.602
O=C1C[C@@](C(=O)NC2CC2)(c2ccc([N+](=O)[O-])cc2)[C@@H](c2ccc(CO)cc2I)N1CC12CC3CC(CC(C3)C1)C2 | 0.32
Cc1ccc(N2C(=O)c3ccccc3[C@@H](C(=O)NCC(F)(F)F)[C@@H]2c2ccc(CO)cc2)nc1 | -0.589
C=CC[C@]1(C(=O)O)N=C(c2ccc(OCCCO)cc2)O[C@H]1c1ccccc1 | -0.231
